The text below walks through data of PubChem BioAssay (EPA / NIEHS).

Each structure is given as a SMILES string. Calls of active or inactive are those of the source. How the source made its calls: active means hit-call score of the fitted dose curve at least 0.9, where 1 is the maximum; inactive means score below 0.9.

Read-out in assay [1]: Interleukin-8 (IL8), CXCL8 (gene 3576)
As to the kind of experiment: BSK_CASM3C_IL8: BioMAP Diversity Plus: CASM3C Assay for Interleukin-8 (IL8) Biomarker Activity (AID 2283042).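 Further: IL-8 protein level quantified by ELISA.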 The note with it: primary human coronary artery smooth muscle cells; actives raise or lower the signal.

Read-out in assay [2]: Human Leukocyte Antigen - DR isotype (HLADR), HLA-DRA (gene 3122)
As to the kind of experiment: BSK_CASM3C_HLADR: BioMAP Diversity Plus: CASM3C Assay for Human Leukocyte Antigen - DR isotype (HLADR) Biomarker Activity (AID 2283043).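 Further: cell-surface HLA-DR protein level quantified by ELISA.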 The following applies: primary human coronary artery smooth muscle cells; actives raise or lower the signal.

Read-out in assay [3]: Macrophage colony-stimulating factor (MCSF), CSF1 (gene 1435)
As to the kind of experiment: BSK_CASM3C_MCSF: BioMAP Diversity Plus: CASM3C Assay for Macrophage colony-stimulating factor (MCSF) Biomarker Activity (AID 2283044).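 Further: M-CSF protein amount quantified by ELISA after 24 h exposure.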 The following applies: primary human coronary artery smooth muscle cells; actives raise or lower the signal.

Read-out in assay [4]: Low-density lipoprotein receptor (LDLR), LDLR (gene 3949)
The assay is described as follows: BSK_CASM3C_LDLR: BioMAP Diversity Plus: CASM3C Assay for Low-density lipoprotein receptor (LDLR) Biomarker Activity (AID 2283045).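 Further: LDLR protein level on the cell surface quantified by ELISA.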 The note with it: primary human coronary artery smooth muscle cells; actives raise or lower the signal.

Read-out in assay [5]: Monocyte Chemoattractant Protein-1 (MCP1), CCL2 (gene 6347)
The assay is described as follows: BSK_CASM3C_MCP1: BioMAP Diversity Plus: CASM3C Assay for Monocyte Chemoattractant Protein-1 (MCP1) Biomarker Activity (AID 2283046).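 Further: MCP-1 level quantified by ELISA 24 h after dosing.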 The following applies: primary human coronary artery smooth muscle cells; actives raise or lower the signal.

Assay [6] is described as follows: BSK_CASM3C_Proliferation: Cell Proliferation Assessment in the BioMAP Diversity Plus: CASM3C Assay (AID 2283047).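 Further: sulforhodamine B total protein stain as relative cell number at 560 nm; sub-confluent cells exposed 48 h before staining; fitted both ways against DMSO so gain or loss of cell number.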 The following applies: primary human coronary artery smooth muscle cells.
Read-out in assay [7]: Monokine induced gamma interferon (MIG), CXCL9 (gene 4283)
The assay is described as follows: BSK_CASM3C_MIG: BioMAP Diversity Plus: CASM3C Assay for Monokine induced gamma interferon (MIG) Biomarker Activity (AID 2283048).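 Further: MIG protein level measured by ELISA.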 The note with it: primary human coronary artery smooth muscle cells; actives raise or lower the signal.

Read-out in assay [8]: serum amyloid A (SAA), SAA1 (gene 6288)
As to the kind of experiment: BSK_CASM3C_SAA: BioMAP Diversity Plus: CASM3C Assay for serum amyloid A (SAA) Biomarker Activity (AID 2283049).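 Further: SAA protein level quantified by ELISA.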 The following applies: primary human coronary artery smooth muscle cells; actives raise or lower the signal.

A short description of assay [9]: BSK_CASM3C_SRB: Viability Assessment in the BioMAP Diversity Plus: CASM3C Assay (AID 2283050).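 Further: total protein by SRB staining as cytotoxicity measure in parallel cultures; cells exposed to compound for 24 h.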 The note with it: primary human coronary artery smooth muscle cells.
Read-out in assay [10]: Thrombomodulin, THBD (gene 7056)
The assay is described as follows: BSK_CASM3C_Thrombomodulin: BioMAP Diversity Plus: CASM3C Assay for Thrombomodulin Biomarker Activity (AID 2283051).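 Further: thrombomodulin protein level measured by ELISA 24 h after dosing.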 The note with it: primary human coronary artery smooth muscle cells; actives raise or lower the signal.

Read-out in assay [11]: Tissue Factor, F3 (gene 2152)
As to the kind of experiment: BSK_CASM3C_TissueFactor: BioMAP Diversity Plus: CASM3C Assay for Tissue Factor Biomarker Activity (AID 2283052).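 Further: cell surface tissue factor protein level read by ELISA.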 The following applies: primary human coronary artery smooth muscle cells; actives raise or lower the signal.

Read-out in assay [12]: Interferon-gamma inducible Protein 10 (IP10), CXCL10 (gene 3627)
The assay is described as follows: BSK_hDFCGF_IP10: BioMAP Diversity Plus: hDFCGF Assay for Interferon-gamma inducible Protein 10 (IP10) Biomarker Activity (AID 2283053). The note with it: primary human foreskin fibroblasts; actives raise or lower the signal. The method in brief:
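ELISA read-out of IP-10 (CXCL10) from primary human skin fibroblasts, 24 h after compound addition. Gain or loss of signal versus DMSO baseline, bidirectional curve fitting.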

Read-out in assay [13]: Urokinase-type plasminogen activator receptor (uPAR), PLAUR (gene 5329)
As to the kind of experiment: BSK_CASM3C_uPAR: BioMAP Diversity Plus: CASM3C Assay for Urokinase-type plasminogen activator receptor (uPAR) Biomarker Activity (AID 2283054).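 Further: cell-surface uPAR protein level quantified by ELISA.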 The note with it: primary human coronary artery smooth muscle cells; actives raise or lower the signal.

Read-out in assay [14]: Vascular cell adhesion molecule 1 (VCAM1), VCAM1 (gene 7412)
The assay is described as follows: BSK_CASM3C_VCAM1: BioMAP Diversity Plus: CASM3C Assay for Vascular cell adhesion molecule 1 (VCAM1) Biomarker Activity (AID 2283055).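 Further: VCAM-1 protein level quantified by ELISA on the cells.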 The following applies: primary human coronary artery smooth muscle cells; actives raise or lower the signal.

Read-out in assay [15]: Collagen III, COL3A1 (gene 1281)
As to the kind of experiment: BSK_hDFCGF_CollagenIII: BioMAP Diversity Plus: hDFCGF Assay for Collagen III Biomarker Activity (AID 2283056). The note with it: primary human foreskin fibroblasts; actives raise or lower the signal. A digest of the protocol: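 Human foreskin primary fibroblasts were exposed to test chemicals for 24 h, after which collagen III was quantified by ELISA. Activity was fitted bidirectionally against DMSO as negative control and baseline.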

Read-out in assay [16]: Epidermal growth factor receptor (EGFR), EGFR (gene 1956)
The assay is described as follows: BSK_hDFCGF_EGFR: BioMAP Diversity Plus: hDFCGF Assay for Epidermal growth factor receptor (EGFR) Biomarker Activity (AID 2283057). The following applies: primary human foreskin fibroblasts; actives raise or lower the signal. A digest of the protocol:
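ELISA readout of EGFR on human dermal fibroblasts (primary foreskin cells), 24 h post-dosing; bidirectional curve fit vs DMSO baseline, gain or loss of signal scored.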

Read-out in assay [17]: Interleukin-8 (IL8), CXCL8 (gene 3576)
As to the kind of experiment: BSK_hDFCGF_IL8: BioMAP Diversity Plus: hDFCGF Assay for Interleukin-8 (IL8) Biomarker Activity (AID 2283058). The note with it: primary human foreskin fibroblasts; actives raise or lower the signal. A digest of the protocol: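 hDFCGF human dermal fibroblasts; 24 h chemical exposure; IL-8 by ELISA; bidirectional curve fit vs DMSO baseline; gain or loss of signal scored.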

A short description of assay [18]: BSK_hDFCGF_Proliferation: Cell Proliferation Assessment in the BioMAP Diversity Plus: hDFCGF Assay (AID 2283059).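 Further: curves fitted for both rise and fall of signal versus DMSO baseline.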 The note with it: primary human foreskin fibroblasts. A digest of the protocol: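 Steps: dose primary human dermal fibroblasts (foreskin); […] fix in 10% TCA; stain with 0.1% SRB; read 560 nm; fit gain or loss of signal against DMSO.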
Read-out in assay [19]: Macrophage colony-stimulating factor (MCSF), CSF1 (gene 1435)
As to the kind of experiment: BSK_hDFCGF_MCSF: BioMAP Diversity Plus: hDFCGF Assay for Macrophage colony-stimulating factor (MCSF) Biomarker Activity (AID 2283060). The following applies: primary human foreskin fibroblasts; actives raise or lower the signal. The method in brief:
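Human foreskin primary fibroblasts were treated with test chemical for 24 h, and M-CSF was then measured by ELISA. Data were fitted bidirectionally against DMSO as the negative control and activity baseline.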

The nature of assay [20]: BSK_hDFCGF_SRB: Viability Assessment in the BioMAP Diversity Plus: hDFCGF Assay (AID 2283061).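 Further: cells exposed to compound for 24 h before the read.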 The note with it: primary human foreskin fibroblasts. A digest of the protocol:
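Human foreskin primary fibroblasts were treated with compound and assessed 24 h after dosing. Total protein was measured by sulforhodamine B staining (0.1% SRB after 10% TCA fixation, 560 nm read) as a cytotoxicity marker, with bidirectional fitting against DMSO baseline.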

Turning to `CN(C)c1ccc(C(=C2C=CC(=[N+](C)C)C=C2)c2ccc(N(C)C)cc2)cc1`, the half-maximal activity concentration (AC50) (commonly the midpoint of the concentration-response curve, whichever way the signal moves) in assay [1] is 5.56 µM (active); in [2], 7.11 µM (active); in assay [3] it was 6.36 µM (active); in [4], 5.4 µM (active); in [5] it was 1.07 µM (active); in [6], 2.06 µM (active). For the same molecule, the AC50 in assay [7] was 8.07 µM (active); in [8] it was 0.822 µM (active); in assay [9], 7.66 µM (active); in assay [11] it was 1.49 µM (active); in assay [12], 4.07 µM (active); in [13], 1.54 µM (active). Besides, the AC50 in assay [14] was 8.39 µM (active); in [15], 0.148 µM (active); in assay [17] it was 6.66 µM (active); in [18], 1.39 µM (active); in assay [19], 1.77 µM (active); in assay [20], 2 µM (active). The result in [10] and in assay [16] was inactive.

`O=C(O)Cn1c(=O)n(Cc2ccc(Br)cc2F)c(=O)c2ccc(Cl)cc21`: the result in assay [1], in [2], in [3], in assay [4], in [5] and in [6] was inactive. The result in assay [7], in assay [8], in assay [9], in assay [10], in [11] and in [12] was inactive. Besides, the result in [13], in [14], in [15], in assay [16], in assay [17] and in assay [18] was inactive. For the same molecule, the outcome in [19] and in assay [20] was inactive.

On to `OC12N=C(c3ccccc3)SC1Cc1cc(Cl)ccc12` (stereo not given), for which the result in assay [1], in assay [2], in assay [3], in [4], in [5] and in assay [7] was inactive. Also, the outcome in [8], in assay [9], in assay [10], in [11], in assay [12] and in assay [13] was inactive. Moreover, the outcome in assay [14], in [15], in assay [16], in assay [17], in assay [18] and in assay [19] was inactive. The result in assay [20] was inactive. Also, the AC50 in assay [6] is 30.1 µM (active).

On to `CO[C@H]1/C=C/O[C@@]2(C)Oc3c(C)c(O)c4c(O)c(c(/C=N/N5CCN(C)CC5)c(O)c4c3C2=O)NC(=O)/C(C)=C\C=C\[C@H](C)[C@H](O)[C@@H](C)[C@@H](O)[C@@H](C)[C@H](OC(C)=O)[C@@H]1C`, for which the result in assay [1], in assay [2], in [3], in [4], in [5] and in [7] was inactive. Besides, the result in assay [8], in [9], in assay [10], in assay [11], in assay [12] and in assay [13] was inactive. For the same molecule, the result in [14], in [15], in assay [16], in assay [17], in assay [19] and in assay [20] was inactive. Moreover, the AC50 was 4.51 µM (active) in assay [6] and 19.4 µM (active) in assay [18].

Turning to `O=c1[nH]sc2ccccc12`, the half-maximal activity concentration (AC50) in assay [1] was 14.6 µM (active); in assay [2], 5.36 µM (active); in assay [3], 14.9 µM (active); in assay [4], 12.7 µM (active); in [5], 13.1 µM (active); in assay [6] it was 1.89 µM (active). In addition, the half-maximal activity concentration (AC50) was 10.7 µM (active) in [7]; 20.4 µM (active) in assay [8]; 17.3 µM (active) in assay [9]; 4.73 µM (active) in assay [10]; 28 µM (active) in assay [11]; 4.08 µM (active) in assay [12]. The half-maximal activity concentration (AC50) is 11.3 µM (active) in assay [13]; 10.7 µM (active) in assay [14]; 20 µM (active) in [15]; 20 µM (active) in [17]; 0.281 µM (active) in assay [18]; 3.22 µM (active) in [19]. In addition, the AC50 in [20] was 7.21 µM (active). Also, the outcome in [16] was inactive.

As for `c1ccc(C[n+]2cccc3ccccc32)cc1`, the result in assay [1], in assay [2], in assay [3], in assay [4], in assay [5] and in [6] was inactive. Also, the outcome in assay [7], in [8], in [9], in assay [10], in assay [11] and in assay [12] was inactive. Besides, the outcome in assay [13], in assay [14], in assay [15], in assay [16], in [17] and in [18] was inactive. Also, the outcome in [19] and in assay [20] was inactive.
